# In PubChem BioAssay (NCI):
# About 83,000 compounds went through this panel and 20% of them were active in at least one assay; those are over-represented in the sample as a whole.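 The test compound was applied at a single concentration to cells in 96-well plates for 48 hours, and percent growth was recorded.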 Unmarked numbers belong to inactive results. Calls of active or inactive are those of the source. How the source made its calls: active means growth percent below 10; inactive means the rest.
# Test system: RXF 393 renal
# Experiment: NCI-60 one-dose screen, 48 h (100 = growth as untreated, 0 = no growth, -100 = all killed)
# Conditions: 10 µM unless noted
row,Compound,growth
1,CC1=CCc2ccccc21,111%
2,O=C1Nc2ccccc2/C1=C/C(=O)c1ccc(N2CCCCC2)cc1,77%
3,COc1ccc2nc3c(cc2c1)C(=O)CC(c1ccccc1)C3 (configuration not stated),-2.76% (active)
4,Oc1ccc(N=Nc2nccs2)c(O)c1,90%
5,Cc1cc(-c2ccc(N=Nc3c(S(=O)(=O)O)cc4cc(S(=O)(=O)O)cc(N)c4c3O)c(C)c2)ccc1N=Nc1cc(S(=O)(=O)O)c2ccccc2c1O,107%
6,C#CCNC(=O)CC[C@]1(C)[C@H]2CC[C@@H]3[C@@H]([C@@](C)(O)CCC=C(C)C)CC[C@@]3(C)[C@]2(C)CC[C@H]1C(=C)C,30.6% [100 µM]
7,CC(=O)Nc1ccc2nc3ccc(NC(C)=O)cc3[n+](-c3ccccc3)c2c1,101%
8,CCN(CC)CCCCCCNc1cccc2cc(Br)cnc12,91%
9,COc1ccc(NC(=S)NNc2ccc(-c3ccc(OC)c(OC)c3)nn2)cc1,120%
10,O=[N+]([O-])c1cc([N+](=O)[O-])c(NN=C(c2ccc(O)cc2)c2ccc(O)cc2)cc1Cl,-76.5% (active)
11,CC(C)C1=NOC(=O)C1=Cc1cn(-c2ccccc2)nc1-c1cccc([N+](=O)[O-])c1,68.9%
12,C=C(C)[C@@H]1CC[C@]2(C(=O)NCCNCCNCCN)CC[C@]3(C)[C@H](CC[C@@H]4[C@@]5(C)CC[C@H](O)C(C)(C)[C@@H]5CC[C@]43C)[C@@H]12,-82.9% [100 µM] (active)
13,O=C1COCCN1c1ccc(Nc2nc(Cl)nc(N3CCOCC3)n2)cc1,92.4%
14,Cn1cc(-c2noc(-c3cn(C)c4ncc(F)cc34)n2)c2cc(Br)ccc21,90.9%
15,CC1(C)NCCC[C@]2(C)[C@H]3C=CC4=C5C[C@](C)(CO)CC[C@]5(C)CC[C@@]4(C)[C@]3(C)CC[C@@H]12,-70.4% [100 µM] (active)
16,CCCC(NC(=O)OCc1ccccc1)C(=O)O (configuration not stated),90.5%

row,Compound,growth
1,CC(C)C1=NOC(=O)C1=Cc1cn(-c2ccccc2)nc1-c1ccc(Cl)cc1,58.2%
2,COc1cc(OC)cc(C(=O)Nc2cc(-c3cccnc3)nc(NCCCN3CCOCC3)n2)c1,93.9%
3,Brc1ccc2c(c1)CN(C1CCCCC1)CO2,107%
4,CC/C=C(\C)C(CCC)(CN=O)C(=O)OCC (configuration not stated),123%
5,O=C(Nc1ccc(F)cc1)c1ccccc1,116%
6,O=C(O)c1cccc(CN2CCN(c3cc4c(cc3F)c(=O)c(C(=O)O)cn4C3CC3)CC2)c1O,118%
7,COC(=O)c1c(C)[nH]c(/C=C2\N=C(c3ccc[nH]3)C=C2OC)c1C,-33.9% (active)
8,C=CCCC1(C)NC(=O)NC1=O (configuration not stated),121%
9,O=[N+]([O-])c1cccc(N=NNc2cccc([N+](=O)[O-])c2)c1,90.2%
10,Cc1ccc(N)c(O)c1,82.1%
11,CCN(CC)c1ccc2cc(NC(=O)OCCNC(=O)CCNC(=O)[C@H](CC(C)C)NC(=O)C(C)(C)NC(=O)C(C)(C)NC(=O)[C@H](CC(C)C)NC(=O)CCNC(=O)C(C)(C)NC(=O)[C@H](CC(C)C)NC(=O)CCNC(=O)[C@@](C)(CC)NC(=O)[C@H](C)NC(=O)CCNC(=O)C(C)(C)NC(=O)[C@H](C)NC(=O)[C@@H]3CCCN3C(=O)[C@@](C)(CC)NC(=O)[C@H](Cc3ccccc3)NC(=O)C3CCCN3C(=O)C(C)(C)NC(=O)C3CCCN3C(=O)C(C)(C)NC(C)=O)c(=O)oc2c1 (some centres not stated),-82% (active)
12,COC(=O)[C@]12CCC(C)(C)C[C@H]1C1=CC[C@@H]3[C@@]4(C)C/C(=C/c5cccnc5)C(=O)C(C)(C)[C@@H]4CC[C@@]3(C)[C@]1(C)CC2,-76.5% [100 µM] (active)
13,CC(C)[C@H]1COC(=O)N1[C@@H]1C(=O)N([C@@H](CCC(=O)N2CCN(C3CCCC3)CC2)C(=O)N[C@@H]2CCCc3ccccc32)[C@@H]1/C=C/c1cccc(Cl)c1,50%
14,CCN=Cc1c(O)c(O)c(C(C)C)c2cc(C)c(-c3c(C)cc4c(C(C)C)c(O)c(O)c(C=NCC)c4c3O)c(O)c12,68.2%
15,O=c1cc(-c2ccccc2)oc2c(O)c(O)ccc12,72.9%
16,COc1ccc(C2NC(=O)C(C#N)c3c2sc2c(F)cccc32)cc1 (configuration not stated),55.9%
